# Experimental data reported in the supplement of paper PMC8728848.
# About 410 targets per protein were measured; listed, in parts, are those with the strongest signals and a random draw of the rest.
# B1: NakA (Mycobacterium tuberculosum) (protein)
# chain: SVVKPTKVTVFSPDGGADNPGEADLAIDGNPATSWKTDIYTDPVPFPSFKNGVGLMLQLPQATVVGTVAIDVASTGTKVEIRSASTPTPATLEDTAVLTSATALRPGHNTISVEAAAPTSNLLVWISTLGTTDGKSQADISEITIYAASD
# Assays:
# Assay in all cases: glycan array binding signal (z-score within array); higher = stronger binding
# Conditions in all cases: glycan notation: IUPAC condensed, linker removed
# [1] = molecular target: Fuc(a1-2)Gal(b1-4)GlcNAc(b1-3)Gal(b1-4)GlcNAc(b1-3)Gal(b1-4)GlcNAc
# Summary of the method: (§1)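 Glycan array data came from 3228 arrays in the Consortium for Functional Glycomics database, and only arrays with an available protein sequence were kept. Glycan names were put into IUPAC-condensed notation, and columns mapping to the same glycan were averaged. The binding signal is a within-array Z-score, averaged across arrays of one protein sequence run at different concentrations or buffers and across linkers. A negative Z-score can be read as non-binding.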
# [2] = molecular target: Fuc(a1-2)Gal(b1-4)[Fuc(a1-3)]GalNAc(b1-3)Gal(b1-4)[Fuc(a1-3)]GlcNAc
# Summary of the method: as §1
# [3] = molecular target: Fuc(a1-2)Gal(b1-4)[Fuc(a1-3)]GalNAc(b1-3)Gal(b1-4)[Fuc(a1-3)]GlcNAc(b1-3)Gal(b1-4)[Fuc(a1-3)]GalNAc
# Summary of the method: as §1
# [4] = molecular target: Fuc(a1-2)Gal(b1-4)[Fuc(a1-3)]GlcNAc
# Summary of the method: as §1
# [5] = molecular target: Fuc(a1-2)[Gal(a1-3)]Gal
# Summary of the method: as §1
# [6] = molecular target: Fuc(a1-2)[Gal(a1-3)]Gal(b1-4)[Fuc(a1-3)]GlcNAc
# Summary of the method: as §1
# [7] = molecular target: Fuc(a1-2)[GalNAc(a1-3)]Gal
# Summary of the method: as §1
# [8] = molecular target: Fuc(a1-3)GlcNAc
# Summary of the method: as §1
# [9] = molecular target: Fuc(a1-3)[Gal(b1-4)]GlcNAc
# Summary of the method: as §1
# [10] = molecular target: Gal(a1-2)Gal
# Summary of the method: as §1
# [11] = molecular target: Gal(b1-3)[Neu5Ac(a2-6)]GalNAc
# Summary of the method: as §1
# [12] = molecular target: Gal(b1-3)[Neu5Ac(b2-6)]GlcNAc
# Summary of the method: as §1
# [13] = molecular target: Gal(b1-4)GlcNAc(b1-2)Man(a1-3)[Gal(b1-4)GlcNAc(b1-2)Man(a1-6)]Man(b1-4)GlcNAc(b1-4)GlcNAc
# Summary of the method: as §1
# [14] = molecular target: Gal(b1-4)GlcNAc(b1-3)Gal(b1-4)GlcNAc(b1-3)Gal(b1-4)GlcNAc
# Summary of the method: as §1
# [15] = molecular target: Gal(b1-4)GlcNAc(b1-3)[Gal(b1-4)GlcNAc(b1-6)]GalNAc
# Summary of the method: as §1
# [16] = molecular target: Gal(b1-4)GlcNAc(b1-6)[Gal(b1-3)]GalNAc
# Summary of the method: as §1
# [17] = molecular target: Gal6S(b1-4)Glc6S
# Summary of the method: as §1
# [18] = molecular target: GalNAc(b1-4)GlcNAc
# Summary of the method: as §1
# [19] = molecular target: GlcNAc(b1-3)GalNAc
# Summary of the method: as §1
# [20] = molecular target: Kdn(a2-3)Gal(b1-4)GlcNAc
# Summary of the method: as §1
# [21] = molecular target: Neu5Ac(a2-3)Gal(b1-4)[Fuc(a1-3)]GlcNAc
# Summary of the method: as §1
# [22] = molecular target: Neu5Gc(a2-3)Gal(b1-3)GlcNAc
# Summary of the method: as §1
binder,measurement,setting,value
B1,glycan array binding signal (z-score),[1],2.46
same,glycan array binding signal (z-score),[2],1.53
same,glycan array binding signal (z-score),[3],2.85
same,glycan array binding signal (z-score),[4],2.46
same,glycan array binding signal (z-score),[5],0.037
same,glycan array binding signal (z-score),[6],2.29
same,glycan array binding signal (z-score),[7],0.057
same,glycan array binding signal (z-score),[8],3.17
same,glycan array binding signal (z-score),[9],-0.303
same,glycan array binding signal (z-score),[10],-0.019
same,glycan array binding signal (z-score),[11],-0.457
same,glycan array binding signal (z-score),[12],-0.353
same,glycan array binding signal (z-score),[13],-0.5
same,glycan array binding signal (z-score),[14],-0.502
same,glycan array binding signal (z-score),[15],-0.414
same,glycan array binding signal (z-score),[16],-0.553
same,glycan array binding signal (z-score),[17],-0.213
same,glycan array binding signal (z-score),[18],-0.305
same,glycan array binding signal (z-score),[19],-0.001
same,glycan array binding signal (z-score),[20],-0.507
same,glycan array binding signal (z-score),[21],-0.418
same,glycan array binding signal (z-score),[22],-0.404
